Measured values reported in PubChem BioAssay (NCATS).
Results filed as inconclusive are left out. Active and inactive are the calls of the source. Calls follow the shape of the dose curve; as a rule, active = well fitted inhibition curve with a large enough effect; inconclusive = small, poorly fitted or top-dose-only effect; inactive = flat fitted curve, though single readings scatter.

tested on: CRL-7250; assay: qHTS assay to identify novel small-molecules to repurpose for Merkel cell carcinoma treatment (AID 1296009); conditions: MCC and control cell lines, CellTiter-Glo viability, 72 h; series mostly up to 92 µM; activity change, negative = cytotoxicity: at the top concentration; also: nearly all actives have a fitted effect of over 60% in size
Method in brief: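 Cell viability measured by CellTiter-Glo following 72 hr compound treatment at 37 degree celsius, with NPC and MIPE libraries tested in 8- and 11-point concentration series.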

Compound	outcome
COc1ccc(/C=C\C(=O)O)c(O[C@@H]2O[C@H](CO)[C@@H](O)[C@H](O)[C@H]2O)c1	inactive
NC(=O)C(O[C@@H]1O[C@H](CO[C@@H]2O[C@H](CO)[C@@H](O)[C@H](O)[C@H]2O)[C@@H](O)[C@H](O)[C@H]1O)c1ccccc1 (stereo partly specified)	inactive [at 17.4 µM]
CC/C=C\CCO[C@@H]1O[C@H](CO[C@@H]2OC[C@H](O)[C@H](O)[C@H]2O)[C@@H](O)[C@H](O)[C@H]1O	inactive
CC(C)[C@](O)(c1ccc2cc(OC(F)F)c(OC(F)F)cc2c1)c1cn[nH]n1	inactive
O=S(=O)(c1ccccc1)N(CC(F)(F)F)c1ccc(C(O)(C(F)(F)F)C(F)(F)F)cc1	inactive
O=S(=O)(O)c1ccc(Nc2ncnc3c2ncn3[C@@H]2O[C@H](CO)[C@@H](O)[C@H]2O)cc1	inactive
CC1=CCC2C(C)(CO)CCCC2(CO)C1CO (stereo unspecified)	inactive
Cc1nc(C(=O)N2CCC[C@H]2Cc2nnc(-c3ccccc3)o2)c(-c2ccccc2F)s1	inactive
O=C(O[C@H]1[C@@H]2C[C@@H]3OC[C@@](O)([C@H]2[C@H](O[C@@H]2O[C@H](CO)[C@@H](O)[C@H](O)[C@H]2O)O3)[C@@H]1O)c1ccccc1	inactive [at 17.4 µM]
C[C@H]1CC[C@H]2[C@@H](C=C[C@@](C)(O)[C@]2(C)C(=O)CCO)C1	inactive
C[C@@H]1O[C@@H](O[C@H]2[C@H](O[C@H]3CC[C@@]4(C)C(CC[C@]5(C)C4CC=C4[C@@H]6CC(C)(C)CC[C@]6(C(=O)O[C@@H]6OC[C@H](O)[C@H](O)[C@H]6O[C@@H]6O[C@@H](C)[C@H](O[C@@H]7O[C@H](CO)[C@@H](O)[C@H](O)[C@H]7O)[C@H](O)[C@H]6O)[C@H](O)C[C@]45C)C3(C)C)O[C@H](CO)[C@@H](O[C@@H]3OC[C@@H](O)[C@H](O)[C@H]3O)[C@@H]2O)[C@H](O)[C@H](O)[C@H]1O (stereo partly specified)	inactive [at 9.27 µM]
